PLK1 PBD inh: inhibitors of human PLK1 polo-box domain binding. P53350. Plk1 PBD binding of FITC phosphopeptide, fluorescence polarization. Potency, µM, most hits filed as inhibitors. hit rate 2.8% among 360,000. AID 720504; further: series mostly up to about 57 µM; nearly all actives have a fitted effect of over 65% in size
WRN helicase inh: blocks human WRN helicase | Potency, µM (titrated, usually from 114 µM), usual class: inhibitors | WRN helicase unwinding, fluorescent forked duplex, kinetic | Q14191 | hit rate 0.46% among 360,000; further: nearly all actives have a fitted effect of over 55% in size
Target sequence (Q14191 whole entry, looked up): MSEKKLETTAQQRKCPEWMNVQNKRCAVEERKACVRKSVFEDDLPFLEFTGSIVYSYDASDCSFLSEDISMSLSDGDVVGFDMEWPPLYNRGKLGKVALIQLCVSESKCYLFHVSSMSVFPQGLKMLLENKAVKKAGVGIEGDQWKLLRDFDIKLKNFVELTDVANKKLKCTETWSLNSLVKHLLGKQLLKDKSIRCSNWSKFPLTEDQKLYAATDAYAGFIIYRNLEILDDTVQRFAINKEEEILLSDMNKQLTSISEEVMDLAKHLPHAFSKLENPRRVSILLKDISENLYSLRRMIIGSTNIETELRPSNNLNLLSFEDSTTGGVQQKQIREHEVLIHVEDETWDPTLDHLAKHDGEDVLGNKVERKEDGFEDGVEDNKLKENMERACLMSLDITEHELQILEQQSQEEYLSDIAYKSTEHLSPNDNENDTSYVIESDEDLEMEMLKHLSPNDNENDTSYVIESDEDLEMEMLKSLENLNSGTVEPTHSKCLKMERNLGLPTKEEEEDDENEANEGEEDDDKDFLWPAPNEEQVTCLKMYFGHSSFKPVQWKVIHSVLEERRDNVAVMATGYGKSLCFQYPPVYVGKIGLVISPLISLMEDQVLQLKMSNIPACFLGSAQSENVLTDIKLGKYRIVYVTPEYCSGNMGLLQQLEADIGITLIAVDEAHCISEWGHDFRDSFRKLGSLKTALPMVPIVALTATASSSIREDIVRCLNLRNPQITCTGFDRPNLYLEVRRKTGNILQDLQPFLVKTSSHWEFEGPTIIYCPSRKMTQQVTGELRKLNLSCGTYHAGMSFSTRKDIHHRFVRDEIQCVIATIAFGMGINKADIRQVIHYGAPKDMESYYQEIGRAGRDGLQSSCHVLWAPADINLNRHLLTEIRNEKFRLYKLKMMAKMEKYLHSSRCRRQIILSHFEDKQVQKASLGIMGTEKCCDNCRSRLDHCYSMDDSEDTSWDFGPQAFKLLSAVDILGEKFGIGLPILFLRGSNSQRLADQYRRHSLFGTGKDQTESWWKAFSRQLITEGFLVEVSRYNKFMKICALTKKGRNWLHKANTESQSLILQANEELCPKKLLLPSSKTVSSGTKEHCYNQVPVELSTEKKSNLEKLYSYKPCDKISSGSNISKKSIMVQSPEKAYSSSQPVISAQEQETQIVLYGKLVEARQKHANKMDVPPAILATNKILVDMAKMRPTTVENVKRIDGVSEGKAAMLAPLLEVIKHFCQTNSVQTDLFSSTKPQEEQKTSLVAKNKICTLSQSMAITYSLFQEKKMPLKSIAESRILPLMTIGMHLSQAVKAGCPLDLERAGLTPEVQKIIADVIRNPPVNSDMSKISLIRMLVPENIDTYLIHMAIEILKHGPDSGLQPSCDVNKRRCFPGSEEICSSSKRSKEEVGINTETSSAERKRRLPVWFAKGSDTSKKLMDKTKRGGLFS
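Fluorescence dequenching readout, ex 525 nm/em 598 nm, kinetic mode: forked duplex DNA (100 nM final) with adjacent fluorophore and quencher unwound by WRN (20 nM final) with 2 mM ATP. Compound preincubation 15 min, room temperature.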
FEN1 inhibitor: human FEN1 inhibition; Recombinant FEN1 flap cleavage, fluorescence, 15 min; Potency, µM (highest dose often 114 µM), most hits filed as inhibitors; hit rate 0.35% among 390,000; AID 588795; further: nearly all actives have a fitted effect of over 65% in size
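Enzyme 10 nM, 15 min RT preincubation with compound; start with substrate 50 nM final; reads at 0 and 15 min; qHTS titration, four-parameter Hill fit.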
PI5P4Ka inh: blocks human PI5P4K alpha kinase activity; P48426; hit rate 1.2% among 330,000; AID 652105; max response, %; PI5P4Kalpha enzyme, ADP-Glo luminescence, 60 min; active compounds read low; active means max response of -50% or lower; inconclusive means between -30% and -50%; inactive means -30% or higher; further: value at the top dose of about 77 µM
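PI5P4Kalpha ADP-Glo assay; 5 microM ATP final; 60 min RT reaction; HEPES pH 7.4/EGTA/CHAPS, 5% DMSO; controls lacking substrate or enzyme; luminescent end-point.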
VDR inhibitor: inhibitors of human vitamin D receptor. P11473. VDR-SRC2-3 peptide fluorescence polarization, 2 h. Potency, µM, usual class: inhibitors. hit rate 0.93% among 400,000. AID 504847
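Compounds are added to VDR with labelled SRC2-3 coactivator peptide and held 2 h at room temperature. Inhibition of the VDR–peptide interaction is then read as a change in fluorescence polarization.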
TCR activator: activates T cell receptor signaling | Potency, µM (series often up to 9.22 µM), hits mostly activators | primary human leukocytes, anti-CD3, IL-2 HTRF, 48 h | 330,000 tested, under 10 active | AID 504894
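1) Mix primary human leukocytes, a-CD3 beads and compound. 2) Incubate 48 hr. 3) Add HTRF IL-2 reagents (a-IL-2-K, a-IL-2-d2).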
Numbers stand for hits; n = inactive; u = inconclusive; x = no result given; [ ] = remark or other dose. This is a sample that favours compounds with a hit; in the whole collection about 3.7% have one here. Unless noted, the call rests on the fitted dose curve; in most records, active means well fitted curve in the direction sought with a large enough effect; inconclusive means small, poorly fitted or top-dose-only effect, or another doubt; inactive means no such curve, though single readings can be large; an effect the other way counts as inactive or inconclusive.

SMILES	PLK1 PBD inh	WRN helicase inh	FEN1 inhibitor	PI5P4Ka inh	VDR inhibitor	TCR activator
CNc1nc(Cl)c(SC)c(NCc2cccc(OC)c2)n1	11µM	n	n	n	u	n
CCOc1ccc(CCNC(=O)c2ccc3[nH]c(C)c(C)c3c2)cc1	x	x	n	x	n	x
CCOC(=O)C1=C(C)N(CCCC(=O)O)C(=O)NC1c1ccccc1 (centres undefined)	n	n	n	-57.2	n	n
COc1ccc2c(c1)CCc1c(C(=O)Nc3ccccc3C(F)(F)F)noc1-2	x	x	n	x	n	x
CCCCN(CCCNC(=O)c1c(C)oc2nc[nH]c(=O)c12)Cc1ccccc1	x	x	n	x	n	x
COc1cccc(-n2c(=S)sc3c(=O)n(-c4ccccc4OC)c(=S)[nH]c32)c1	u	n	n	n	n	n
Cc1ccc(C(=O)NNS(=O)(=O)c2ccccc2[N+](=O)[O-])cc1	26.7µM	n	n	n	n	n
Cc1sc2nc(CC(=O)NN)[nH]c(=O)c2c1C	17µM	n	n	n	n	n
Cc1ccc(Oc2nc3ccccn3c(=O)c2/C=C(\C#N)C(=O)NC2CCS(=O)(=O)C2)cc1 (centres undefined)	n	n	n	n	79µM	n
Cc1nnc(SCC(=O)Nc2ccc3c(c2)OCCO3)n1N	n	n	n	n	n	n
CCCC(=O)Nc1nc2ccc(OCC)cc2s1	n	n	n	n	n	n
N#C/C(=C/c1ccc(N2CCCCCC2)o1)c1cccc(F)c1	n	n	n	x	45µM	n
Fc1ccccc1Cn1nnc2c(-n3ccnc3)ncnc21	24µM	n	n	n	u	n
COc1ccc(CCNC(=O)CSc2ccsc2[N+](=O)[O-])cc1OC	n	n	n	n	n	n
Cc1ccccc1OCC(=O)N/N=C/c1ccncc1	n	n	n	n	n	n
Cc1cc(C)n(C(C)CC(=O)NCc2ccccc2C)n1 (centres undefined)	x	x	n	x	n	x
CCNC(=O)/C=C/c1cccc(Br)c1	x	x	x	x	n	x
CC(=O)C(Cl)C(=O)Nc1ccccc1 (centres undefined)	2.67µM	n	n	n	14.1µM	n
CN(Cc1ccco1)c1cc(-c2ccccc2Cl)ncn1	x	x	x	x	45µM	x
O=C(NC1CCCCC1)C(c1ccccc1F)n1c(=O)c(-c2ccco2)nc2ccccc21 (centres undefined)	n	n	x	-69	x	x
O=C(NCc1ccccc1)C(c1ccc(C(F)(F)F)cc1)n1c(=O)c(-c2ccco2)nc2ccccc21 (centres undefined)	n	n	x	u	x	x
CCC(c1nnnn1Cc1ccco1)N(Cc1cc2cc(C)cc(C)c2[nH]c1=O)CC1CCCO1 (centres undefined)	3.4µM	n	n	u	n	n
c1cncc(-c2cc(NCc3cccs3)ncn2)c1	x	x	x	x	n	x
S=c1nc[nH]c2c1ncn2-c1ccc(Cl)cc1	6µM	n	n	u	u	n
CC1=CSC2=NS(=O)(=O)CCN12	23.8µM	n	n	n	n	n
COc1ccccc1-c1noc(-c2ccc(N(C)Cc3ccccc3)c([N+](=O)[O-])c2)n1	x	x	n	x	n	x

Assay outcomes (PubChem)
